Ub-GFP proteasome: inhibits proteasome, raising ubiquitin-GFP reporter fluorescence; Potency, µM (top dose mostly 45.9 µM), usual class: activators; Ubiquitin-GFP reporter cells, proteasome inhibition, GFP fluorescence; response scale: untreated = 0%, 10 µM MG-132 = 100%; 67,000 tested, under 10 active; active = well fitted activation curve with a large enough effect, not every such curve was filed as active; inconclusive = small, poorly fitted or top-dose-only effect, or another doubt; inactive = no such curve, though single readings can be large or run the other way
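U2OS cells stably expressing ubiquitin(G76V)-GFP, seeded overnight in 0.5% FBS medium, were exposed to compounds (qHTS, 46 uM to 2.9 nM) for 4 hr at 37 °C. GFP-positive cells were counted by laser cytometry (488 ex/515 em), normalized between basal and 10 uM MG-132.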
15-hLO-2 inh: 15-hLO-2 (ALOX15B) enzyme inhibition; O15296; purified 15hLO-2, xylenol orange hydroperoxide absorbance; Potency, µM (highest dose often 57.1 µM), usual class: inhibitors; 110,000 compounds, 0.56% hits; AID 881; note: nearly all actives have a fitted effect of over 60% in size
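Read-out: hydroperoxide product oxidises ferrous iron, measured as xylenol orange complex via the 573-to-405 nm absorbance ratio after 30 min. Reaction: 50 nM enzyme, 15 min compound preincubation, 45 uM arachidonic acid, 90 min RT, Hepes pH 7.5 with Triton X-100.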
GFP derepression: derepresses silenced GFP locus in mouse C127i cells; Potency, µM (titrated, usually from 46.1 µM); mouse C127i GFP locus derepression, cytometry, 30 h; 68,000 compounds, 0.09% hits
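Locus derepression in mouse mammary C127i cells whose integrated CMV-GFP reporter is normally silent; GFP expression after 30 h compound treatment was quantified by counting fluorescent cells.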
HBB splicing: modulators of hemoglobin beta chain splicing; HBB splicing reporter cell assay, activation; EGFP reporter with mutant IVS2-654 intron; response scale: normalised to 500 nM splice-correcting PNA; Potency, µM (doses to about 46.1 µM), actives largely listed as activators; 65,000 compounds, 0.06% hits; AID 925
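HeLa cells stably expressing EGFP interrupted by mutant beta-globin intron 2 (IVS2-654), 500/well in 2% FCS. Treated with compound for 2 days at 37C. Splicing correction scored as total well GFP intensity (488 nm excitation, 500-520 nm emission); 500 nM antisense PNA served as control.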
Tau fil binding: tau filament binding; P10636; AID 596; recombinant tau filaments, thioflavin S fluorescence, 15 h; filaments grown with octadecylsulfate alongside compound; Potency, µM (series often up to 57.1 µM); 71,000 compounds, 2% hits;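 note: actives lower thioflavin S fluorescence by blocking filaments or displacing dye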
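Recombinant tau protein (human, 1 uM final) plus 30 uM ODS in HEPES pH 7.4 with NaCl, DTT and thioflavine S. Compound present from the start; fluorescence at 510 nm after 15 h, 37 C.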
ALOX15 inhib: inhibitors of human 15-lipoxygenase (ALOX15); AID 887; Potency, µM (highest dose often 57.1 µM), hits mostly inhibitors; 74,000 compounds, 1.4% hits; purified 15hLO-1, xylenol orange hydroperoxide absorbance; note: nearly all actives have a fitted effect of over 55% in size
Target sequence (P16050 whole entry, looked up): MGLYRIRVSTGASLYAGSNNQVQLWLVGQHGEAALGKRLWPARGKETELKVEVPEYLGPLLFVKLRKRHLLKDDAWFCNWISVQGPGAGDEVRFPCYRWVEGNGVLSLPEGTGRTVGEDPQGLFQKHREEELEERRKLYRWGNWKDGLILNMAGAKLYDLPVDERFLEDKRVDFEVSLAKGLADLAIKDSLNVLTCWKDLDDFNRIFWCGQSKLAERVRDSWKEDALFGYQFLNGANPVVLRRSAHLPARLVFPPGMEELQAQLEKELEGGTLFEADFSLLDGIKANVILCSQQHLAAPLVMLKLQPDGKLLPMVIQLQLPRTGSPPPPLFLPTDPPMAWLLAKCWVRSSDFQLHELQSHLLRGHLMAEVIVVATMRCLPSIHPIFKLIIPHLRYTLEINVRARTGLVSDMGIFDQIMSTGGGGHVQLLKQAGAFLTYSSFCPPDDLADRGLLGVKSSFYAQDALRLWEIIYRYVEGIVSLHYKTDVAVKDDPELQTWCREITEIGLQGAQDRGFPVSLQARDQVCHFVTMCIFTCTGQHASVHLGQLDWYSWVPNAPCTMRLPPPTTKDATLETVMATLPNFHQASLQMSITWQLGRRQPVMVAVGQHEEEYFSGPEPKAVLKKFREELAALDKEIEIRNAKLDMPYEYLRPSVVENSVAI
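Readout: Fe(III)-xylenol orange absorbance, 573-to-405 nm ratio as reaction progress. Enzyme 40 nM purified human 15hLO-1, substrate 50 uM arachidonic acid, 6 min RT after 15 min compound preincubation; Hepes pH 7.5 buffer with Triton X-100.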
A number is an active result; n = inactive; u = inconclusive; x = no result shown; [ ] = dose if it differs, or a comment. Shown are actives, neighbours in structure and some others; about 2.3% of the full set was active somewhere. Unless noted, calls come from the whole dose curve; as a rule, active = well fitted curve in the direction sought with a large enough effect; inconclusive = small, poorly fitted or top-dose-only effect, or another doubt; inactive = no such curve, though single readings can be large; an effect the other way counts as inactive or inconclusive.

SMILES	Ub-GFP proteasome	15-hLO-2 inh	GFP derepression	HBB splicing	Tau fil binding	ALOX15 inhib
C=CC(=O)OCCCC	x	n	x	n	n	n
COc1ccc(C(=O)CSc2nn3c(=O)c(C(C)(C)C)nnc3s2)cc1	n	n	n	n	n	u
N#Cc1c(NC(=O)CCC(=O)O)sc2c1CCCC2	x	n	n	x	x	x
O=C(Nc1cccc(F)c1)N1CCCC2(CCN(C(=O)c3ccco3)CC2)C1	n	n	n[9.22 µM]	n	n	0.316µM
O=c1[nH]c2cc3c(cc2cc1CN(Cc1cccnc1)Cc1nnnn1Cc1ccco1)OCCO3	x	n	x	x	x	x
COc1ccc([C@@H](Nc2ccccn2)c2cc(C(C)(C)C)cc(C(C)(C)C)c2O)cc1	n[9.17 µM]	n[11.4 µM]	n[9.22 µM]	n[9.22 µM]	n[11.4 µM]	n[11.4 µM]
C[C@H](C(=O)c1ccncc1)c1ccccn1	n[9.17 µM]	n[11.4 µM]	n[9.22 µM]	n[9.22 µM]	n[11.4 µM]	n[11.4 µM]
CCCCOC(=O)C(C#N)c1nc2ccccc2nc1N1CCN(Cc2ccc3c(c2)OCO3)CC1 (centres undefined)	n	n	n	n	0.4µM	n
CCOC(=O)COc1cccc2c(=O)n(CC(=O)N3CCc4ccccc43)ccc12	n	n	x	n	15.8µM	n
COc1ccc(NC(=O)C2CCCN2S(=O)(=O)c2ccc3c(c2)CCC(=O)N3)c(OC)c1 (centres undefined)	n	n	n	n	25.1µM	n
Nc1ncnc2c([C@@H]3O[C@@H](CO)[C@H](O)[C@@H]3O)nsc12	n[9.17 µM]	n[11.4 µM]	n[9.22 µM]	n[9.22 µM]	n[11.4 µM]	n[11.4 µM]
CCCn1c(C)nc2c(c1=O)c1nc3ccccc3nc1n2CCC1=CCCCC1	n	u	n	n[0.369 µM]	n	n
Cc1nc2c(c(=O)n1CCC1=CCCCC1)c1nc3ccccc3nc1n2/N=C/c1ccco1	n	u	n	n	2µM	n
CC(=O)c1cccc(NC(=O)Cc2cccs2)c1	n[9.17 µM]	n	n	n[0.0738 µM]	4µM	u
O=c1cnc2cncnc2n1Cc1ccccc1	n	n	n[9.22 µM]	u	n	n
Oc1cc(O)cc(/C=C/c2ccc(O)c(O)c2)c1	x	4.47µM	x	x	x	x
Oc1ccc(-c2nc(-c3ccc(O)c(O)c3)cs2)cc1	n	4µM	n	n	u	1.6µM
Nc1ncnc2c1ncn2[C@H]1O[C@@H](C(=O)O)[C@@H](O)[C@H]1O	n[9.17 µM]	n[11.4 µM]	n[9.22 µM]	n[9.22 µM]	n[11.4 µM]	n[11.4 µM]
COc1ccc(N2CSC3=C(C#N)C(c4cccc(OC)c4OC)CC(=O)N3C2)cc1 (centres undefined)	n	12.6µM	x	n	u	u
CCc1cccc2c1NC(=O)[C@]21[C@@H]2C(=O)N(Cc3ccccc3)C(=O)[C@@H]2[C@@H]2CCCN21	n	n	n	n	25µM	n
Cc1ccc(N(CC(=O)Nc2cccc(C)c2)S(=O)(=O)c2cccc3nonc23)cc1	n	n	n	n	16µM	u
CCOC(=O)CC(=O)CSc1nc2c(sc(=S)n2-c2ccccc2)c(=O)[nH]1	x	n	n	n[0.369 µM]	n	n
Cc1cccc(N2CSC3=C(C#N)C(c4ccc(C)o4)CC(=O)N3C2)c1 (centres undefined)	n	u	n	n[0.369 µM]	n	1.58µM
O=[N+]([O-])c1ccc(Cl)c(CNc2ncnc3c2ncn3[C@@H]2CCCCO2)c1	n[9.17 µM]	n[11.4 µM]	n[9.22 µM]	n[9.22 µM]	n[11.4 µM]	n[11.4 µM]
CCNc1sc(C(=O)c2cccs2)c(N)c1C#N	x	n	n	x	x	x
SMILES	Ub-GFP proteasome	15-hLO-2 inh	GFP derepression	HBB splicing	Tau fil binding	ALOX15 inhib
CN1CCc2nc(N)nc(-c3nc(N)nc4c3CN(C)CC4)c2C1	n[9.17 µM]	n[11.4 µM]	n[9.22 µM]	n[9.22 µM]	n[11.4 µM]	n[11.4 µM]
Cc1cc(C)nc(Nc2ccc(N3CCOCC3)cc2)n1	n	n	n	n	u	n
COc1ccc(-c2n[nH]c(C)c2-c2ccc(Cl)cc2)c(O)c1	x	n	x	x	x	x
C[C@@]12CC[C@@H]3[C@@H](CC[C@H]4C[C@@H](O)CC[C@]43C)[C@H]1CC[C@@H]2c1cc(C(F)(F)F)n[nH]1	n[9.17 µM]	n[11.4 µM]	n[9.22 µM]	n[9.22 µM]	n[11.4 µM]	u
CC(C)=CCCC(C)N(C=O)C(C)CCC=C(C)C (centres undefined)	n	x	n	n	n	7.9µM
COc1cccc(N2C(=O)CC(Nc3ccc(N4CCOCC4)cc3)C2=O)c1 (centres undefined)	x	12.6µM	x	x	x	12.6µM
CN(C)Cc1ccc(-c2cc3onc(-c4ccccc4)c3c(=O)n2C)cc1	n[9.17 µM]	n[11.4 µM]	n[9.22 µM]	n[9.22 µM]	n[11.4 µM]	n[11.4 µM]
Cc1ncc(COP(=O)(O)O)c(C)c1O	n[9.17 µM]	n[11.4 µM]	n[9.22 µM]	n[9.22 µM]	n[11.4 µM]	n[11.4 µM]
O=C(SCc1cccc2ccccc12)c1ccc(Cl)cc1	n[9.17 µM]	n[11.4 µM]	n[9.22 µM]	n[9.22 µM]	n[11.4 µM]	n[11.4 µM]
O=C1CCCC2=C1C(c1ccc(Br)cc1)c1c([nH]c(=S)[nH]c1=O)N2 (centres undefined)	n	31.6µM	n	n	n	25.1µM
CC(=O)N(c1ccc2oc(=O)sc2c1)S(=O)(=O)c1ccccc1	n	n	n	n	n	15.8µM

Source: PubChem BioAssay (National Center for Advancing Translational Sciences (NCATS))
